# Source: PubChem (National Center for Advancing Translational Sciences (NCATS))
# Tau fibril ThT: inhibitors of human tau fibril formation, thioflavin T binding; recombinant tau K18 P301L, heparin-induced fibrillization, ThT fluorescence; P10636; 270,000 tested, 2.1% active; Potency, µM (top dose mostly 57.4 µM), without a hit: at the top dose activity, negative = inhibition, actives largely listed as inhibitors; further: potency means the concentration at half of the fitted maximal effect; nearly all actives have a fitted effect of over 55% in size
# Target sequence (P10636 561-689 P618L limits assumed): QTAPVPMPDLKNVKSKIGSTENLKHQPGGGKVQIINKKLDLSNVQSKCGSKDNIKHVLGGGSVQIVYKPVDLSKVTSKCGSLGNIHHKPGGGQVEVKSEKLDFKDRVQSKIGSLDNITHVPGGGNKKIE
#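 Fibril formation assay: tau K18 P301L at 15 uM with trace Alexa 594 label, heparin inducer 20 uM, pH 7 sodium acetate buffer, 37 C for 6 hr; endpoint ThT signal.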
# JMJD2E inh: inhibitors of human JMJD2E histone demethylase; Potency, µM (doses to about 57.1 µM), inactives show at the top dose activity change, negative = inhibition, usual class: inhibitors; 230,000 tested, 1.6% active; JMJD2E catalytic domain, FDH-coupled NADH fluorescence (FDH is formaldehyde dehydrogenase); B2RXH2; AID 2147; active means well fitted inhibition curve with a large enough effect, not every such curve was filed as active; inconclusive means small, poorly fitted or top-dose-only effect, or another doubt; inactive means no such curve, though single readings can be large or run the other way;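 further: potency means the concentration at half of the fitted maximal effect; 0% = wells with enzyme and -100% = buffer wells without enzyme; nearly all actives have a fitted effect of over 50% in size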
# Target sequence (B2RXH2 1-337 limits assumed): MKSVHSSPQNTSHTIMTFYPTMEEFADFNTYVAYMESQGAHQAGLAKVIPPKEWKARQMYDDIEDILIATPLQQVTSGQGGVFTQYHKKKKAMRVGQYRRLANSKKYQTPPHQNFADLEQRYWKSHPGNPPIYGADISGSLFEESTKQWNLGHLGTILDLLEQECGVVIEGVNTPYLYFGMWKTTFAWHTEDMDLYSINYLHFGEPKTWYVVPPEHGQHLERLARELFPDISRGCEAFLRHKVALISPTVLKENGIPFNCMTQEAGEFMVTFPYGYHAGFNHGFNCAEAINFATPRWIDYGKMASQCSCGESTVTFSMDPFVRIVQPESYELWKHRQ
# Tau fluor counter: counter-screen for tau fibril formation inhibitors; tau K18 P301L (four-repeat tau fragment) Alexa594 fluorescence, heparin fibrillization; Potency, µM (titrated, usually from 57.7 µM), inactives show at the top dose activity change, negative = decrease; 280,000 tested, 0.93% active; further: potency means the concentration at half of the fitted maximal effect; nearly all actives have a fitted effect of over 55% in size
#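 Human K18 P301L tau (15 uM unlabeled plus 0.24 uM Alexa 594-labeled, final) in 100 mM sodium acetate pH 7 was mixed with compound and 20 uM heparin and incubated 6 hr at 37 C.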
# Tau FP inhib: blocks human tau fibril formation measured by polarization. AID 1468. Potency, µM (top dose mostly 57.7 µM), for the others: at the top dose activity, negative = inhibition, usual class: inhibitors. P10636. 280,000 tested, 0.39% active. K18 P301L tau heparin fibrillization, Alexa594 FP, 6 h; further: potency means the concentration at half of the fitted maximal effect; nearly all actives have a fitted effect of over 55% in size
#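 Human K18 P301L fragment (15 uM unlabeled plus 0.24 uM Alexa 594-labeled) in 100 mM sodium acetate pH 7 with compound, aggregation induced by 20 uM heparin for 6 hr at 37 C. ThT (30 uM) added for 1 hr, then Alexa 594 FP read.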
# FBPA coupling cs: inhibits coupling enzyme system, counter-screen for aldolase hits. coupling enzyme system counterscreen, AmpLite Red fluorescence. activity change, negative = inhibition, % at 58.2 µM, hits read low. 290,000 tested, 0.67% active; in the data active means activity change below about -30%
#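 Activity here indicates interference with the coupling reaction, not aldolase inhibition. Compounds at 57.5 uM final met coupling enzymes for 10 min at RT; substrate and AmpLite Red detection followed, with a 525/598 nm fluorescence read after 20 min.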
# Sfp inh: Sfp phosphopantetheinyl transferase inhibition | Potency, µM, for inactives: largest response in the series, negative = inhibition, usual class: inhibitors | Q9F4F7 | Biochemical Sfp PPTase activity, qHTS | 310,000 tested, 3.5% active;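 further: the enzyme is Sfp with the accession as filed and its product quenches rhodamine fluorescence; potency means the concentration at half of the fitted maximal effect; 0% = enzyme reaction without inhibitor and -100% = no enzyme wells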
#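 Step 1, compound plus 15 nM Sfp-PPTase, 15 min, room temperature. Step 2, add rhodamine-CoA (5 uM) and BHQ-2-YbbR (12.5 uM). Step 3, read 525/598 nm fluorescence at 0 and 30 min.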
# Numbers without * were called inactive; u = inconclusive; x = not tested or not shown; ! = a repeat was not active; [ ] = another dose, or the depositor's remark. The list is not random: actives were taken first. Their share in the collection is about 5.3%. Unless noted, the call rests on the fitted dose curve; in most records, active means well fitted curve in the direction sought with a large enough effect; inconclusive means small, poorly fitted or top-dose-only effect, or another doubt; inactive means no such curve, though single readings can be large; an effect the other way counts as inactive or inconclusive. Unless noted, on the % scale 0 is the no-effect control and ±100 the full control effect.
SMILES,Tau fibril ThT,JMJD2E inh,Tau fluor counter,Tau FP inhib,FBPA coupling cs,Sfp inh
CC1CCCN(c2ccc(/C=C(\C#N)c3nn(-c4ccccc4)c(N)c3C#N)cc2[N+](=O)[O-])C1 (centres undefined),14.1µM*,2.0%,u,-4.4%,x,-1.6%
COc1ccc(C(=O)N2CCC3(CCN(C)CC3)CC2)cc1,x,x,x,x,0.1,3.1%
O=C1CC(N(O)C2CC(=O)N(Cc3ccccc3)C2=O)C(=O)N1Cc1ccccc1 (centres undefined),-9.4%,-0.4%,1.6%,9.6%,-1.2,44.7µM*
Nc1nc(-c2ccc(Cl)c(Cl)c2)c(-c2ccncc2)s1,-17.4%,u,-12.2%,-1.3%,5.7,22.4µM*
c1ccc(OCCCCn2cnc3ccccc32)cc1,-8.6%,8.4%,-9.5%,7.1%,0.1,10.1%
CC(C)N(CC#CCC1(O)c2ccccc2-c2ccccc21)CCO,-3.2%,u,-4.6%,0.2%,1.2,50.1µM*
O=C(Cc1csc2ccccc12)NCc1ccc(F)cc1,-2.8%,x,-18.7%,-6.6%,x,x
COc1cc(/C=N/NC(=O)c2cc(-c3cccs3)nc3ccccc23)ccc1O,u,u,17.8µM*[quencher],3.1%,1.0,22.2%
Cc1cc(Nc2cccc(Cl)c2)nc2ccc(NC(=O)c3cccc(N(C)C)c3)cc12,u,x,4.47µM*[quencher],-8.0%,x,x
COc1ccc(OC)c(CN2CCN(S(=O)(=O)c3ccc(NC(C)=O)cc3)CC2)c1,-2.0%,3.3%,-0.6%,-1.6%,2.3,56.2µM*
COc1ccc(C2=C(Nc3ccc(C)cc3)c3ccccc3C2=O)cc1,-13.0%,0.2%,-23.2%,5.3%,-4.0,4.6%
COc1cccc2c1C(=O)C=C(C)C2=O,7.08µM*,-13.0%,7.08µM*[quencher],u,-38.8*,-3.6%
COc1ccc(NC(=O)c2oc3ccc(S(=O)(=O)N(C)C4CCCCC4)cc3c2C)cc1Cl,-6.4%,x,u,u,x,x
Fc1ccc(C2=NN(c3ccccc3)C(c3ccco3)C2)cc1 (centres undefined),u,u,u,3.1%,-3.5,-1.6%
Clc1ccc(C2=NN(c3ccccc3)C(c3ccco3)C2)cc1 (centres undefined),u,u,-29.8%,2.4%,-1.5,28.2µM*
Nc1nc2ccc(S(=O)(=O)N3CCCCC3)cc2s1,31.6µM*,0.6%,-23.2%,u,0.6,10µM*
COc1ccc(NC(=O)CC2Nc3cccc4cccc(c34)NC2=O)cc1 (centres undefined),u,-25.3%,u,4.1%,-22.5,-3.5%
Cc1ccc2nc(/C(C#N)=C/c3ccc(-c4ccccc4C(=O)O)o3)[nH]c2c1,x,x,x,x,25.6,8.7%
CC(c1ccccc1)n1c(-c2cccs2)nc2c(c(=O)c3ccccc3n2C)c1=O (centres undefined),u,5.7%,-10.2%,-15.6%,19.0,79.4µM*
Cc1[nH]c(=O)[nH]c(=O)c1/C=N/NC(=O)[C@@H](NC(=O)OC(C)(C)C)C(C)C,-4.5%,-6.8%,-3.8%,-12.3%,1.1,8.6%
COc1ccc(CNCCc2ccc([N+](=O)[O-])cc2)c(OC)c1OC,x,x,x,x,-0.3,11.1%
COc1ccc(CNC(=O)CC(c2ccc(OC)c(OC)c2)N2Cc3ccccc3C2=O)cc1 (centres undefined),0.7%,x,0.6%,1.5%,x,x
CCOC(=O)C1CCCN(C2=NC(=O)/C(=C/c3ccc(OC)cc3OC)S2)C1 (centres undefined),x,x,x,x,1.3,44.7µM*
Cc1oc(C)c(C(=O)Nc2ccccc2)c1C,x,x,x,x,-2.5,0.3%
CCOC(=O)N1CCN(C(=O)c2c(N)no[n+]2[O-])CC1,25.1µM*,10.1%,-11.0%,u,4.6,11.7%
CCc1ccc(CCC(=O)Nc2nccs2)o1,-4.5%,9.3%,-5.4%,4.8%,3.4,8.91µM*
COc1ccc(SCC(Cc2ccccc2)N2CCN(CC(C)C)CCC2=O)cc1 (centres undefined),x,x,x,x,6.2,-22.5%
CN(C)c1ccc(Nc2nc(N)c3ccccc3n2)cc1,x,x,x,x,-1.3,25.1µM*
COC(=O)C1=C(C)N(Cc2ccccc2)C(=NCc2ccc(OC)cc2)N[C@H]1c1cccc(F)c1,x,x,x,x,-3.5,-6.7%
